# Compounds with a hit are over-represented: about 21% of the library has one in this group of screens.
# CHX counter: counter-screen hit for Shiga toxin inhibitors, cycloheximide | cell reporter, cycloheximide protein synthesis inhibition counterscreen | max response, % | actives 12% (n = 300,000) | AID 2314; in the data active = max response mostly above about 13%, no sharp cut-off; inactive = mostly below about 14%; note: read at 38.3 µM for the half of the compounds with a filed dose; 0% is about no effect
# Pf growth 48h: P. falciparum growth inhibition at 48 hours (one generation) | P. falciparum luciferase growth in erythrocytes, 48 h | Potency, µM (doses to about 28.7 µM), without a hit: at the highest dose activity change, negative = inhibition, hits mostly inhibitors | actives 5.9% (n = 310,000) | AID 504832; note: potency is the fitted concentration of half-maximal effect; % is set by controls: 0 for no effect and ±100 for the full control effect
#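 In quantitative HTS format, infected erythrocytes bearing luciferase-reporter parasites were treated for a single generation at 37 C. Luminescence after adding detection reagent served as the growth measure.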
# Pf growth 96h: P. falciparum growth inhibition at 96 hours. actives 6.9% (n = 320,000). Potency, µM (titrated, usually from 28.7 µM), inactives show at the highest dose activity change, negative = inhibition, most hits filed as inhibitors. AID 504834. P. falciparum luciferase reporter growth, 96 h; note: potency is the fitted concentration of half-maximal effect; % is set by controls: 0 for no effect and ±100 for the full control effect
#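 P. falciparum expressing integrated firefly luciferase, in erythrocytes at 2% hematocrit, 0.05% parasitemia, incubated with compounds 96 h at 37 C, 5% CO2. Growth inhibition read as loss of luminescence; two-generation exposure targets delayed-death apicoplast inhibitors.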
# NS1 function inh: influenza NS1 inhibition. actives 0.4% (n = 270,000). Potency, µM (series often up to 46.1 µM), inactives show at the highest dose activity, positive = more growth; calls by dose curve; note: potency is the fitted concentration of half-maximal effect; actives are rising curves; nearly all actives have a fitted effect of over 50% in size
#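 S. cerevisiae expressing influenza A NS1, grown in glucose, washed, then diluted 1:100 into pH 6.0 -URA galactose medium with 23 nl compound. Growth recovery read as OD600; NS1-free strain serves as control.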
# Shiga inhibitor: Shiga toxin inhibition. Vero cells, Shiga toxin protein synthesis inhibition reporter. inhibition, % at 38.7 µM. actives 9.2% (n = 290,000); in the data active = inhibition mostly above about 28%, no sharp cut-off; inactive = mostly below about 43%; note: 0% is about no effect
# The depositor's hits bear a star; i = inactive; ? = inconclusive; . = not tested or not shown; [ ] = another dose, or the depositor's remark. Unless noted, calls come from the whole dose curve; as a rule, active = well fitted inhibition curve with a large enough effect; inconclusive = small, poorly fitted or top-dose-only effect, or another doubt; inactive = no such curve, though single readings can be large or run the other way.
SMILES,CHX counter,Pf growth 48h,Pf growth 96h,NS1 function inh,Shiga inhibitor
O=C(CN(C(=O)CSc1nc2ccccc2o1)c1ccccc1)NC1CCCCC1,-3,-10%,16%,-1%,-2
C=CCCOc1ccccc1C(N)=O,-1,96%,?,0%,-3
CCCc1cc(=O)n2[nH]c(-c3cccc(Br)c3)cc2n1,36*,72%,0%,-2%,64*
O=Cc1ccc(Oc2nc(Cl)ncc2F)cc1,-1,2%,14%,21%,-9
CC(=O)Nc1cccc(Oc2nc(C(F)(F)F)nc3ccccc23)c1,0,-1%,2%,-21%,-4
Cc1ccc(NC(=O)CN(C)C(=O)c2ccc(C(F)(F)F)cc2)cc1,3,27%,11%,8%,28
CC(C)c1ccc(CNc2ncccn2)cc1,39*,88%,12%,-4%,42*
CS(=O)(=O)c1ccc2nc(NC(=O)CCS(=O)(=O)c3ccccc3)sc2c1,-3,-8%,94%,-15%,-8
Cc1ccc(C)c(NC(=O)C2CC3CCC2C3)c1 (centres undefined),14*,24%,-6%,8%,23
O=C(N/N=C/c1cccc([N+](=O)[O-])c1)c1cccc(Br)c1,22*,40%,1%,.,24
CCCCn1c(N)c(C(=O)NCc2cccs2)c2nc3ccccc3nc21,-2,?,?,17%,-12
CCCCc1cc(=O)oc2c(CN3CCCC3)c(O)ccc12,-2,?,?,6%,9
O=C(Nc1cc(S(=O)(=O)N2CCOCC2)ccc1N1CCOCC1)c1cccc(S(=O)(=O)N2CCCCC2)c1,-3,?,?,3%,-1
CN(Cc1ccccc1)C(=O)c1ccccc1-c1ccccc1,13,15%,32%,.,13
COc1cccc(/C=C/c2ccccn2)c1O,50*,247%,i,-32%,110*
O=C1OC(c2cccc([N+](=O)[O-])c2)C2(CCCC2)C(=O)C12CCCCC2 (centres undefined),3,?,-27%,21%,-6
Cc1ccc(S(=O)(=O)N2CCOCC2)cc1NC(=O)CN1CCC(Cc2ccccc2)CC1,-3,13µM*,3.7µM*,-8%,-4
CC1(C)S[C@H]2C(NC(=O)[C@@H](N)c3ccc(O)cc3)C(=O)N2[C@@H]1C(=O)O (some centres undefined),.,5%,12%,.,.
CCCNC(=O)c1c(N)n(CC2CCCO2)c2nc3ccccc3nc12 (centres undefined),12,-55%,?,-121%,-11
CCOc1ccc(-n2c(-c3cccs3)nc3ccccc3c2=O)cc1,-4,1%,9.3µM*,0%,17
O=C(N/N=C/c1ccc([N+](=O)[O-])s1)c1ccncc1,9,4.7µM*,1.5µM*,-22%,5
CC1=CC2=NC(=O)/C(=C\c3cc(C)n(-c4ccccc4F)c3C)C(=N)N2O1,29*,10µM*,?,-4%,59*
Nc1ccc(C(=O)NC23CC4CC(CC(C4)C2)C3)cc1,-2,0%,-13%,-17%,-9
CN(CC(=O)NCCN1CCN(c2ccccc2)CC1)S(=O)(=O)c1ccc2c(c1)CCC(=O)N2,-6,.,4.7µM*,-8%,-6
c1ccc(CSc2ncnc3ccccc23)cc1,7,32%[5.75 µM],82%[5.75 µM],-41%,18
SMILES,CHX counter,Pf growth 48h,Pf growth 96h,NS1 function inh,Shiga inhibitor
Cc1ccc2nc(NC(=S)NC(=O)c3ccco3)sc2c1,67*,138%,399%,20%,138*
Cn1c(SCC(=O)N2CCCCC2)nnc1-c1ccc(S(=O)(=O)N2CCOCC2)cc1,-1,-1%,13µM*,-3%,-19
CCOc1cc(C(=O)OC(C)C(=O)Nc2ccc(NC(C)=O)cc2)ccc1OCC(=O)N1CCCCC1 (centres undefined),-1,-16%,?,-4%,8
Cc1ccc(CN2C3CCCC2CC(NC(=O)Nc2cccc(F)c2)C3)cc1 (centres undefined),-1,1.9µM*,21%,-2%,-14
CC(=O)N/C(=C/c1ccc2c(c1)OCO2)C(=O)Nc1ccccc1,27*,29%,?,-1%,80*
OC(CCN1CCCCC1)(c1ccccc1)C1CCCCC1 (centres undefined),-2,.,.,7%,22

# Screening results: PubChem BioAssay, National Center for Advancing Translational Sciences (NCATS)
